Experimental findings from PubChem BioAssay AID590 (National Center for Advancing Translational Sciences (NCATS), 2007) are described below.

Out of some 59,000 compounds screened, about 6,500 (11%) were called active. About 15% were inconclusive and are not listed. No stated cut-off is given here; in the data, active means max dye-equivalent concentration above about 10 nM; inconclusive means mostly about 1.1 nM to 9.6 nM; inactive means weaker than that. The entries come from a sample that favours actives as a whole.

A short description of the experiment: qHTS Assay for Spectroscopic Profiling in A350 Spectral Region. The note with it: Compound autofluorescence, 340/450 nm, Alexa 350 dye-equivalents; hits give high values. In general terms: In qHTS, concentration-response curves come from the screen itself.
Consider `Cc1cc(N2CCCC2=O)cc(C)c1S(N)(=O)=O`, for which the max dye-equivalent concentration result is “inactive”. For `O=C(CN1C(=O)CCC1=O)Nc1ccc(S(=O)(=O)N2CCOCC2)cc1`, the max dye-equivalent concentration entry is “inactive”. `O=C(c1cnccn1)N1CCC2(CCN(Cc3cc(C(F)(F)F)cc(C(F)(F)F)c3)CC2)CC1`: the max dye-equivalent concentration entry was “inactive”. Then `COc1cc(C(=O)N(Cc2ccc(N(C)C)cc2)C2CCS(=O)(=O)C2)cc(OC)c1OC` (stereo not given), with “inactive”; and `N#CC(C(=O)c1ccc(S(=O)(=O)N2CCCCCC2)cc1)c1nc2ccccc2[nH]1` (stereo not given), with 52 nM (active). Then `COC(=O)c1c(NC(=O)CSc2nc3c(c(=O)n(C)c(=O)n3C)n2C(C)C)sc(C)c1C`, with “inactive”; and `O=C(COc1ccc2oc3c(c2c1)CCCC3)Nc1ccccn1`, with “inactive”; and `O=C(O)[C@@H](S)[C@H](S)C(=O)O`, with “inactive”. The result for `COc1ccc(OC)c(N=Cc2c(O)[nH]c3ccccc23)c1` reads 64 nM (active); that for `CCCC(=O)Nc1ccc(Cl)c(NC(=O)c2ccc(Br)o2)c1`, “inactive”.

Consider `COc1ccc(OCC(=O)OCCN(C)C)cc1`, for which the max dye-equivalent concentration result is “inactive”. The result for `CN1CCN(c2ncncc2-c2ccc(C(=O)N(C)C)cc2)CC1` reads “inactive”; that for `Fc1ccc2[nH]c3c(N4CCSCC4)ncnc3c2c1`, 13 nM (active); that for `CCCCCN(C(=O)NC(=O)Nc1ccccc1OC)S(C)(=O)=O`, “inactive”. For the molecule `COc1ccc2[nH]c3cc4c(=O)c5cc(OC)ccc5[nH]c4cc3c(=O)c2c1`, the max dye-equivalent concentration entry is “inactive”. Consider `CCOC(=O)CCc1c(C)c2ccc(OCc3nn[nH]n3)c(C)c2oc1=O`, for which the max dye-equivalent concentration is 30 nM (active).

On to `O=S(=O)(NCc1ccccc1Cl)c1cnc[nH]1`, for which the max dye-equivalent concentration entry was “inactive”. For `CCn1nnc(NC(=O)c2c(OC)cccc2OC)n1`, the max dye-equivalent concentration result was “inactive”.

In the case of `CCOC(=O)CSc1nc2c(sc(=S)n2CCc2ccccc2)c(=O)n1Cc1ccco1`, the max dye-equivalent concentration result is “inactive”. Then `CC(=O)Nc1ccc(S(=O)(=O)Nc2cccc(NC(=O)C(C)(C)C)c2)cc1`, with “inactive”; and `O=c1oc2cc(O)ccc2cc1-c1ccc(F)cc1`, with 100 nM (active); and `Cc1cc(C)n(C(=O)c2ccc(S(=O)(=O)N3CCCC3)cc2)n1`, with “inactive”. The result for `N=c1c2c3c(sc2ncn1N)CCCCC3` reads “inactive”; that for `CCC(C)n1[nH]c(=O)cc1N` (stereo not given), “inactive”; that for `NCCNCC1CCNCC1`, “inactive”. Then `O=C(c1cc(-c2cccs2)on1)N1CCCCC1`, with “inactive”. As for `Cn1c(=O)c2c(nc(N3CCCCCC3)n2CC(=O)c2ccc(Br)cc2)n(C)c1=O`, the max dye-equivalent concentration entry was “inactive”. Then `O=C(Nc1cccc(F)c1)N1CC2(CCN(C(=O)c3cnccn3)CC2)C1`, with “inactive”; and `Cc1ccc(C(=O)CS(C)(=O)=O)cc1`, with 19 nM (active); and `Cc1ccc(S(=O)(=O)N2CCOCC2)cc1C(=O)NCc1ccc(F)cc1`, with “inactive”.

`Cc1ccc(C)c(NC(=O)C2CCCN2C(=O)OC(C)(C)C)c1` (stereo not given): the max dye-equivalent concentration result is “inactive”.

For `CCOC(=O)N1CCN(C(=O)c2cn(C)c3ccc(S(=O)(=O)N4CCCC4)cc3c2=O)CC1`, the max dye-equivalent concentration entry is “inactive”.

For `Cc1cnc(CNc2ncncc2-c2ccccc2Cl)cn1`, the max dye-equivalent concentration result is “inactive”. Then `CCCCc1cc(=O)oc2cc(C)cc(OCc3nn[nH]n3)c12`, with 77 nM (active); and `CCCCCOC(=O)C1=C(C)Nc2nnnn2C1c1ccc(OC)c(OC)c1OC` (stereo not given), with “inactive”; and `CC(C)(C)n1nnc(CCc2nnn(C(C)(C)C)n2)n1`, with “inactive”. Then `COC(=O)c1[nH]c2ccccc2c1NC(=O)CN1CCCc2ccccc21`, with “inactive”; and `CC(=O)c1ccc(N2C(=NC(=O)C(C)C)SC3CS(=O)(=O)CC32)cc1` (stereo not given), with “inactive”. Then `Cc1nc(Nc2ccc3c(c2)OCCO3)c2nnn(Cc3ccccc3Cl)c2n1`, with 980 nM (active).

Consider `CC(=O)C1=C(O)C(=O)N(c2ccc(S(N)(=O)=O)cc2)C1c1ccccc1F` (stereo not given), for which the max dye-equivalent concentration was 23 nM (active). The result for `C=CCn1c(CC(=O)Nc2cccc(OC)c2)nnc1SCC(=O)NC1CCCCC1` reads “inactive”. Then `COc1ccc(OC)c(NC(=O)CSc2nc3cccnc3n2C)c1`, with “inactive”; and `CCCn1c(O)c(CN2CCCC(C)C2)c(C)c(C#N)c1=O` (stereo not given), with 19 nM (active). The result for `COCC(C)NC(=O)c1ccc(Cl)c(Cl)c1` (stereo not given) reads “inactive”; that for `O=C1CC(c2ccccc2)C(=O)N1c1cccc(O)c1` (stereo not given), “inactive”; that for `c1ccc(-c2nnc3n2NC(c2ccc4c(c2)OCO4)S3)cc1` (stereo not given), “inactive”.

In the case of `CCOC(=O)c1sc(NC(=O)CSc2nnc(-c3ccco3)o2)c(C(=O)OCC)c1C`, the max dye-equivalent concentration entry is “inactive”. The result for `CC(C)Cn1c(N)c(C(=O)NCc2cccs2)c2nc3ccccc3nc21` reads 350 nM (active); that for `CCCC(=O)Nc1cccc(-c2cn3ccsc3n2)c1`, “inactive”.

As to `O=C(Nc1ccccc1)c1cccnc1Nc1ccccc1`, the max dye-equivalent concentration result is “inactive”. Then `O=S(=O)(c1cccs1)N1CCc2ccccc2C1`, with “inactive”; and `Cc1cc(N2CCCC2)n2nc(C)c(-c3ccccc3)c2n1`, with 220 nM (active); and `CC(=O)NC1=NC(=O)CS1`, with “inactive”. The result for `CC(=O)/C(=N\N=C(N)N)c1ccccc1` reads “inactive”; that for `CC(=C1C(=O)c2ccccc2C1=O)N1CCN(c2ccccn2)CC1`, “inactive”. Then `CCOC(=O)CC1=CC(=O)Nc2ccccc2N1`, with “inactive”; and `C=CCn1c(SCn2nnc3ccccc3c2=O)nnc1-c1ccc(Cl)cc1`, with “inactive”; and `Cc1cccc2cc(C#N)c(N3CCCC3)nc12`, with 37 nM (active). As for `O=C1CC2(CCCCC2)Oc2ccc(OCC(=O)N3CCOCC3)cc21`, the max dye-equivalent concentration is 1100 nM (active). Turning to `Cc1cc2nc(-c3ccc(NC(=O)c4cccnc4)cc3)oc2cc1C`, the max dye-equivalent concentration is 90 nM (active). On to `COc1cccc(NS(=O)(=O)c2ccc3[nH]cc(C(=O)NCCCOC(C)C)c(=O)c3c2)c1`, for which the max dye-equivalent concentration result was “inactive”. The result for `Cc1cc(C)cc(N(C(C)C(=O)Nc2c(C)n(C)n(-c3ccccc3)c2=O)S(C)(=O)=O)c1` (stereo not given) reads “inactive”. Then `FC(F)(F)c1ccccc1-c1nc(-n2ccnc2)c2ccccc2n1`, with “inactive”; and `O=c1[nH]c(=O)n(Cc2ccco2)c2c1C(C(F)(F)F)(C(F)(F)F)N=C(c1ccco1)N2`, with 18 nM (active). The result for `O=C(CCC(=O)N1CCN(S(=O)(=O)c2ccccc2)CC1)NC1CCCc2ccccc21` (stereo not given) reads “inactive”.
